Assay outcomes deposited in PubChem BioAssay by National Center for Advancing Translational Sciences (NCATS).
Only some compounds are listed: those with a hit (about 11% of all), similar ones and a draw of the others.
HTT cytoprotect: Huntington cell model cytoprotection by ATP luminescence. Potency, µM (top dose mostly 56.4 µM), without a hit: cytoprotection (ATP increase), actives largely listed as activators. PC12 HTT-Q103 induced, cytoprotection, ATP luminescence, 40 h. 0.14% of 230,000 active; note: potency is the fitted concentration of half-maximal effect; % of control where 0% means no effect; nearly all actives have a fitted effect of over 45% in size
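ATP quantification (ATPlite) reports survival of PC12 cells in which tebufenozide, 100 nM final, switches on Htt exon 1 with 103 glutamines linked to GFP; compounds are titrated.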
ALDH1A1 inh: blocks purified human ALDH1A1 activity; Purified ALDH1A1, NADH fluorescence, propionaldehyde substrate; P00352; AID 1030; Potency, µM (series often up to 75.3 µM), for the others: at the top dose activity, negative = inhibition, hits mostly inhibitors; 7.3% of 220,000 active; active = well fitted inhibition curve with a large enough effect, not every such curve was filed as active; inconclusive = small, poorly fitted or top-dose-only effect, or another doubt; inactive = no such curve, though single readings can be large or run the other way;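 note: potency is the fitted concentration of half-maximal effect; plate controls were no enzyme wells and a reference inhibitor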
Target sequence (P00352 whole entry, looked up): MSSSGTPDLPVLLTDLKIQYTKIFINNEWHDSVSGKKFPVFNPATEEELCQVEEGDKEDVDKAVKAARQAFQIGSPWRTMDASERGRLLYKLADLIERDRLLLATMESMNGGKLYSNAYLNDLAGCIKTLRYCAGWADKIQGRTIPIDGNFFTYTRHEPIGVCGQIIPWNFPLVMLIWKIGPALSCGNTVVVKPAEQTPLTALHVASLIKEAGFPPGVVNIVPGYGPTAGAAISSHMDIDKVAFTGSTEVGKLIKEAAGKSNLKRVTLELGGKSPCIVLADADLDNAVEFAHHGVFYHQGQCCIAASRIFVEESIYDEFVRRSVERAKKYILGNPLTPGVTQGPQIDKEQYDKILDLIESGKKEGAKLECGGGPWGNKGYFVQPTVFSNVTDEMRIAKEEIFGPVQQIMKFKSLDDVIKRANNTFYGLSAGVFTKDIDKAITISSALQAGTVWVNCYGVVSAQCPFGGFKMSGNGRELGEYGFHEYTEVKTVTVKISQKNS
RGS12 GoLoco inh: blocks human Gai1 binding to RGS12 GoLoco peptide, red readout | AID 880 | P63096 | Potency, µM (titrated, usually from 61.6 µM), for inactives: at the highest dose activity, negative = inhibition, usual class: inhibitors | Gai1:RGS12 GoLoco peptide FP, rhodamine, 10 min | 0.44% of 230,000 active; active = well fitted inhibition curve with a large enough effect, not every such curve was filed as active; inactive = no such curve, though single readings can be large or run the other way; note: potency is the fitted concentration of half-maximal effect; % is set by controls: 0 for no effect and ±100 for the full control effect; nearly all actives have a fitted effect of over 30% in size
HPGD inh: HPGD (human) dehydrogenase inhibition; purified HPGD, NADH fluorescence kinetic, PGE2 substrate; Potency, µM, inactives show top-dose activity change, negative = inhibition, most hits filed as inhibitors; 4.3% of 150,000 active; active = well fitted inhibition curve with a large enough effect, not every such curve was filed as active; inconclusive = small, poorly fitted or top-dose-only effect, or another doubt; inactive = no such curve, though single readings can be large or run the other way; note: potency is the fitted concentration of half-maximal effect; % is set by controls: 0 for no effect and ±100 for the full control effect
Target sequence (P15428 whole entry, looked up): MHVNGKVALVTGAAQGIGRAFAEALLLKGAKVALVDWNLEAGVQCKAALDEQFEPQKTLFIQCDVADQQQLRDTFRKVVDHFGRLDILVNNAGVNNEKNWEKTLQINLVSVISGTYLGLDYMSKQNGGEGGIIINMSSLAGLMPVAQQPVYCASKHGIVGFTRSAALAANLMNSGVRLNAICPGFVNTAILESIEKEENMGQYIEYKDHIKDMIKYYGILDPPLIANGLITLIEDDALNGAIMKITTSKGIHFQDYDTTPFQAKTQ
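20 nM HPGD preincubated 15 min at room temperature with compound in 50 mM Tris-HCl pH 8, 0.01% Tween 20. Started with 1 mM NAD+ and 30 uM prostaglandin E2; NADH fluorescence (360/450 nm) read 5 times over 30-s intervals, last minus first.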
HTT aggregate: mutant huntingtin aggregation inhibition. PC12 HttQ103-GFP aggregates, Acumen cytometry, 40 h. Potency, µM (highest dose often 46.1 µM), for the others: at the top dose activity change, negative = inhibition, most hits filed as inhibitors. 1.1% of 220,000 active. AID 1688; note: potency is the fitted concentration of half-maximal effect; % is set by controls: 0 for no effect and ±100 for the full control effect; nearly all actives have a fitted effect of over 60% in size
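Ecdysone-promoter PC12 model expressing HTT exon 1 Q103 fused to GFP, induced by tebufenozide at 100 nM final. Compounds titrated; aggregates sized 1–25 µm scored on a 488 nm laser cytometer.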
PNC inhibitor: perinucleolar compartment assembly inhibition | PC3M PTB-GFP, PNC prevalence imaging, 16 h; active compounds read low | activity change (PNC), negative = inhibition, % at 10 µM | 3.1% of 140,000 active | AID 2417;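 active = readout at or below -70, meaning at least 70% loss of cells showing the perinucleolar compartment, a nuclear body marking cancer cells; inconclusive = readout between -30 and a set limit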;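 note: plate controls were DMSO wells for no effect and camptothecin positive control wells for full effect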
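Read-out is percentage of cells bearing a perinucleolar compartment, from automated 20x imaging of fixed, Hoechst-stained PC3M PTB-GFP cells. Cells were seeded 4 h, then exposed 16 h to compound (23 nl of library stock) in duplicate plates.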
The depositor's hits bear a star; ? = inconclusive; . = no result shown; [ ] = remark or other dose. Unless noted, calls come from the whole dose curve; as a rule, active = well fitted curve in the direction sought with a large enough effect; inconclusive = small, poorly fitted or top-dose-only effect, or another doubt; inactive = no such curve, though single readings can be large; an effect the other way counts as inactive or inconclusive.

SMILES	HTT cytoprotect	ALDH1A1 inh	RGS12 GoLoco inh	HPGD inh	HTT aggregate	PNC inhibitor
NC(=S)N/N=C\c1ccc(-c2cccc(Cl)c2Cl)o1	?	32µM*	29%	?	-2%	10
Cc1ccc(OCCNC(=O)/C=C/c2ccco2)cc1C	-17%[10 µM]	11µM*	6%	.	21%[9.22 µM]	.
CCN(CC)S(=O)(=O)c1ccc(N2CCOCC2)c(NC(=O)Cc2ccc(Cl)cc2)c1	7%[10 µM]	25µM*	.	.	?	18
Cc1ccc(C(=O)Nc2ccc3c(c2)OCO3)cc1	-98%	-15%	9%	-6%	3%	-20
COC(=O)C12CC3(CCC4C5C(C(OCc6ccccc6)C41)C52)OCCO3 (configuration not stated)	?	11%[13.5 µM]	.	.	.	.
CO[C@H]1COC(=O)[C@H](C)COC(=O)[C@@H](OCc2ccccc2)/C=C\[C@@H]1C	1%[10 µM]	-15%[13.5 µM]	.	.	.	.
O=C1c2ccncc2C(=O)N1Cc1cccc(Cl)c1	-18%	1%	10%	18µM*	9%	9
CCOC(=O)C(=O)Nc1nnc(C2CCCCC2)s1	11%	32µM*	-6%	16µM*	19%	24
CCCCCC1CCC(c2n[nH]c(=S)n2C)CC1 (configuration not stated)	2%	-6%	3%	.	-8%	.
NC(=O)Cn1c(=O)n(Cc2ccco2)c(=O)c2c3c(sc21)CCCCC3	-24%	11µM*	12%	-18%	4%	-20
CSc1nsc(/C=C/Nc2cccc(Cl)c2)c1C#N	6%	11µM*	51%	-5%	23%	17
CC1(C)CCC2=C(O1)c1ccccc1C(=O)C2=O	-360%	?	-4%	-15%	.	.
O=C(c1cccs1)N1CCCC(c2nc3c(nnn3Cc3ccccc3)c(=O)[nH]2)C1 (configuration not stated)	9%[10 µM]	.	2%	.	3%[9.22 µM]	.
COc1cc(/C=C2\NC(=S)N(C)C2=O)ccc1O	-6%	?	49%	.	24%	.
Cn1cc(C(=O)NC2CCCCC2)c(=O)c2cc(S(=O)(=O)N3CCCC3)ccc21	-4%	?	13%	-11%	8%	-23
CN(C(=O)COC(=O)c1cc(NS(=O)(=O)c2cc([N+](=O)[O-])ccc2Cl)ccc1O)C1CCCCC1	-8%[10 µM]	?	6%	0%	-8%	-95*
O=C(Nc1ccc(N2CCCC2)cc1)c1cccc(-c2cc3ccccc3oc2=O)c1	18%[10 µM]	2.2µM*	10%	8.9µM*	24%	7
CC(C)CN1C(=O)c2ccc(NC(=O)c3cccs3)cc2C1=O	-41%	?	4%	?	0%	?
CCN(CC(=O)Nc1ccc(N2CCOCC2)cc1)Cc1nc2ccccc2c(=O)[nH]1	-29%	22µM*	-9%	-25%	15%	19
CCN(CC)CC(C)OC(=O)c1cc(OC)c(OC)c(OC)c1 (configuration not stated)	9%	3%	12%	-12%	1%	-14
N#Cc1c(NC(=O)C2C3C=CC(C3)C2C(=O)O)sc2c1CCCCC2 (configuration not stated)	.	13µM*	-5%	.	.	.
Cc1nc2cnc(Oc3ccccc3)nc2n(C)c1=O	?	?	3%	.	.	.
Cc1cc(N(C(=O)c2ccco2)C(C(=O)NC2CCCCC2)c2ccccc2)ccc1-n1cnnn1 (configuration not stated)	0%	-3%	7%	-6%	-6%	-6
O=S(=O)(NCCc1ccccn1)c1ccc(F)c(F)c1	5%	2%	-5%	-4%	-2%	36
COc1ccc(NC(=S)NC(=O)c2ccc(Br)o2)cc1	-41%	11µM*	22%	.	9%	.
SMILES	HTT cytoprotect	ALDH1A1 inh	RGS12 GoLoco inh	HPGD inh	HTT aggregate	PNC inhibitor
CC(=O)OCC(=O)c1ccc2ccn(C(C)=O)c2c1	16%[10 µM]	?	-1%	?	-1%	-100*
COc1ccccc1N1C(=O)N(C(C)=O)C2C1Nc1ccccc1N2C (configuration not stated)	-52%	1.8µM*	-7%	-10%	?	-4
Cc1cc(CC(=O)O)c(C)n1-c1ccc(Cl)cc1	-8%	.	.	.	0%	.
CCN1C(=O)[C@H]2[C@H]3[C@H](O)[C@H](O)C/C(=N/O[C@@H](C)c4cc(-c5c(C)cc(C)cc5C)no4)[C@@H]3CC[C@@H]2C1=O	-7%[10 µM]	3%[13.5 µM]	.	.	.	.
CC(=O)c1ccc(NS(=O)(=O)c2ccc(C(C)(C)C)cc2)cc1	20%	13µM*	2%	.	-28%	.
Cc1ccccc1Cn1nc(C)c(NC(=O)c2cc(CC(C)C)on2)c1C	8%[10 µM]	.	1%	.	-1%[9.22 µM]	.
[N-]=[N+]=CC(=O)COC(=O)c1ccccc1	-25%[10 µM]	3%[13.5 µM]	-1%[14.2 µM]	-1%	.	.
CCCCCCCc1cc2c(cn1)=C(OC)C(C)(OC(C)=O)C(=O)C=2Cl (configuration not stated)	15%	-11%	2%	-5%	.	.
CCS(=O)(=O)N1CCN(S(=O)(=O)c2ccccc2)CC1	-25%	1%	-10%	-12%	6%	2
O=c1[nH]c(-c2cccnc2)nc2ccccc12	19%[10 µM]	12%	-7%	18µM*	5%	?
C=C[C@]1(C)Cc2occ(C)c2C[C@H]1C(=C)C(=O)O	21%	11µM*	-3%	-5%	.	.
COc1ccccc1-n1nnnc1SCc1ccccc1	-9%[10 µM]	?	11%	-12%	-17%	-12
Cc1csc(NC(=O)c2cc3c(s2)CCC3)n1	-79%[10 µM]	?	5%	7.9µM*	-5%	-11
CCOC(=O)C1=C(C)NC(C)=C(C(=O)OCC)C1c1cn(-c2ccccc2)nc1-c1ccco1	-5%	?	5%	15%	7%	-25
CNC(=S)NNC(=O)c1sccc1OCc1ccc(Cl)cc1Cl	-13%	9%	5%	4%	9%	21
CCOc1cc(/C=C2\NC(=S)N(c3c(C)n(C)n(-c4ccccc4)c3=O)C2=O)ccc1O	15%[10 µM]	-2%	50%	-6%	-8%	?
CCCn1c(SCC(=O)N2CCc3ccccc32)nnc1-c1ccco1	3%	?	6%	-13%	-16%[9.22 µM]	-12
Cc1[nH]c(=O)[nH]c(=O)c1/C=N/NC(=O)[C@H](C)NC(=O)OC(C)(C)C	-14%	0%	5%	-12%	-1%	-106*
Cc1ccc([S+](=O)([O-])N(c2ccccc2)[S+](=O)([O-])C(F)(F)F)cc1	-30%	6%	-21%	-4%	.	.
COc1cccc(C2SCC(=O)N2c2ccc(C)cc2)c1OC (configuration not stated)	20%[10 µM]	14µM*	-11%	-6%	-8%	?
CCO/N=C(/c1nonc1N)N1CCN(c2ccc([N+](=O)[O-])cc2)CC1	-28%	11µM*	-2%	-14%	-3%	-13
Cc1cc(NC(=O)c2ccc3c(c2)C(=O)N(Cc2ccccc2)C3=O)no1	-71%	-1%	7%	.	-25%	.
Cc1cc(N/N=C/c2c[nH]c3ccccc23)c2ccccc2n1	35%[10 µM]	?	5%	.	28%[9.22 µM]	.
